The list is not random: actives were taken first. Their share in the collection is about 6.3%.
RORg inh – qHTS for inhibitors of ROR gamma transcriptional activity; Drosophila S2 Gal4-RORgamma UAS-luciferase reporter, 20 h; AID 2551, 2010; Nuclear receptor ROR-gamma (Mus musculus), P51450; 310,000 tested, 5.4% active; Potency, µM (series often up to 53.6 µM), usual class: inhibitors; further: nearly all actives have a fitted effect of over 60% in size
Target sequence (P51450 whole entry, looked up, the tested form may be a part): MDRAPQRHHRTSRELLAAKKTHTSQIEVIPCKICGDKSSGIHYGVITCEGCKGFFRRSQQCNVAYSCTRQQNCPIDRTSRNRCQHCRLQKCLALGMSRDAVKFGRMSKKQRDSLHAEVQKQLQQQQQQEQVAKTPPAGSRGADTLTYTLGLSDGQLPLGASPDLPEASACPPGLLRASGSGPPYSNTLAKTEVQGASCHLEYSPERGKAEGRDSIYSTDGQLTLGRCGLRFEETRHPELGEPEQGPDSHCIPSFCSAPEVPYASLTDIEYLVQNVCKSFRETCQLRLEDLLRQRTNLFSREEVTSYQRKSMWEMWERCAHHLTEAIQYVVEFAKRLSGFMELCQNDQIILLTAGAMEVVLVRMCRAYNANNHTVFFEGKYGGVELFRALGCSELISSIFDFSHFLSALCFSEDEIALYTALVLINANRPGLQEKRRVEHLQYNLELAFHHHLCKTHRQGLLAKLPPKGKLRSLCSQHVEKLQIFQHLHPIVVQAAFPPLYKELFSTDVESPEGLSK
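ROR gamma transcriptional activity was tracked as Gal4-UAS luciferase output in stably transfected Drosophila Schneider cells, with compound added 1 hr before 700 uM copper sulfate induction and a 20 hr ambient-temperature incubation.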
S2 tox – Viability Counterscreen for Primary qHTS for Inhibitors of ATXN expression; Potency, µM (doses to about 56.7 µM), most hits filed as cytotoxic; 400,000 tested, 0.49% active; S2 cells (HEK-293 line with an ATXN2-luciferase reporter) viability, CellTiter-Fluor protease fluorescence, 24 h; further: nearly all actives have a fitted effect of over 40% in size
VP16 counter – VP16 counterscreen qHTS for inhibitors of ROR gamma transcriptional activity; Potency, µM (top dose mostly 53.6 µM), usual class: inhibitors; 310,000 tested, 3.5% active; Drosophila S2 Gal4-VP16 UAS-luciferase, luminescence, 20 h;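 further: Gal4-VP16 expression switched on by copper sulfate through the metallothionein promoter; nearly all actives have a fitted effect of over 50% in size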
ATXN2 expr inh – Primary qHTS for Inhibitors of ATXN expression | HEK-293 ATXN2-luciferase reporter, luminescence, 24 h | Potency, µM (titrated, usually from 57 µM), actives largely listed as inhibitors | 360,000 tested, 0.72% active; further: nearly all actives have a fitted effect of over 55% in size
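ATXN2-luciferase reporter cells (luciferase flanked by upstream and downstream ATXN2 gene portions) were treated 24 h at 37 °C with compounds at up to 57 uM. SteadyGlo luminescence gave expression; GF-AFC fluorescence gave viability.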
HepG2 tox – qHTS for Inhibitors of TGF-b: Cytotox Counterscreen; AID 588856, 2011; 410,000 tested, 0.76% active; Potency, µM (top dose mostly 46.1 µM), hits mostly cytotoxic; HepG2 CAGA-GFP viability, ATP luminescence, 18 h
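HepG2 CAGA-GFP cells (1000/well, DMEM with 1% FBS) received compound, then TGF-beta at 500 pg/mL final, and were incubated 18 hours at 37 degrees C. Viability was read by CellTiter-Glo luminescence. Media-only wells were set as complete cell-killing and DMSO as no toxicity.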
TGFb SMAD3 inh – qHTS for Inhibitors of TGF-b | HepG2 CAGA-GFP TGF-b/SMAD3 reporter, GFP fluorescence, 18 h; TGF-beta stimulated, 500 pg/mL final | Potency, µM (titrated, usually from 46.1 µM), most hits filed as inhibitors | 410,000 tested, 1.2% active | AID 588855, 2011; further: nearly all actives have a fitted effect of over 65% in size
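TGF-beta reporter screen: HEPG2 CAGA-GFP, 1% FBS, 500 pg/mL TGF-beta final, 18 h; per-cell GFP summed per well; curves fitted and categorized by class.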
A number is an active result; . = inactive; ? = inconclusive; / = not tested or not shown; ! = a repeat was not active; [ ] = dose if it differs, or a comment. The call rests on the fitted dose curve; in most records, active means well fitted curve in the direction sought with a large enough effect; inconclusive means small, poorly fitted or top-dose-only effect, or another doubt; inactive means no such curve, though single readings can be large; an effect the other way counts as inactive or inconclusive.

SMILES	RORg inh	S2 tox	VP16 counter	ATXN2 expr inh	HepG2 tox	TGFb SMAD3 inh
O=c1c2ccc(Cl)cc2[nH]c(=S)n1-c1cccnc1	14.1µM	?	?	.	.	.
COc1ccc2[nH]c(C)c(CCNCc3cc(OC)c4c(c3)OCO4)c2c1	/	.	/	.	.	?
CCCCn1cc[n+](C)c1	?	/	.	/	/	/
O=C1NC(=O)N(c2ccccc2)C(=O)/C1=C\C=C\c1ccccc1	?	14.1µM	10µM	14.1µM	.	7.08µM
Cl/C=C/Cl	.	/	.	/	/	/
Fc1ccccc1CNC1CN2CCC1CC2 (stereo not drawn)	.	.	.	.	.	.
CCCCN1C(=O)/C(=C/C=C/c2ccco2)C(=O)NC1=S	.	.	.	.[11.3 µM]	.	.
Cc1ccc(N2C(=O)NC(=O)/C(=C/C=C/c3ccco3)C2=O)cc1	12.6µM	?	10µM	?	.	11.2µM
CCNC1(c2cccs2)CCCCC1=O (stereo not drawn)	/	.	/	/	/	/
O=C(O)CNC1c2ccccc2CSc2ccccc21 (stereo not drawn)	/	.	/	.	.	.
Cn1c(=O)oc2cc(S(=O)(=O)N3CCCC(C(=O)N4CCN(c5cccc(Cl)c5)CC4)C3)ccc21 (stereo not drawn)	/	?	/	.	.	?
CCCCNS(=O)(=O)c1ccc(OCC(=O)N2CCN(Cc3ccc4c(c3)OCO4)CC2)cc1	.	.	5.6µM	.	.	.
CCc1ccc(N2NC(=O)/C(=C/C=C/c3ccco3)C2=O)cc1	?	.	.	.	.	.
CCN1CCCC1CNC(=O)C(O)(c1ccccc1)c1ccccc1 (stereo not drawn)	/	.	/	.	/	/
COc1cccc(-n2c(=S)[nH]c3ccccc3c2=O)c1	4.47µM	.	?	.	.	.
C=C1C[C@H]2[C@H]3CCC(=O)[C@@]3(C)CC[C@@H]2[C@@]2(C)C=CC(=O)C=C12	/	/	/	.	/	/
C/C(=N\NC(N)=S)C12CC3CC(CC(C3)C1)C2	1.78µM	15.8µM	2.51µM	?	.	11.2µM
CC(N)[C@H](O)c1ccc(O)c(O)c1 (stereo partly drawn)	/	/	/	/	.	.
Clc1ccccc1N1CCNCC1	/	.	/	.	/	/
CC(C)NS(=O)(=O)c1ccc(OCC(=O)N2CCN(Cc3ccccc3)CC2)c(Cl)c1	?	.	20µM	.	.	.
O=C1C=C(N2CC2)c2ccccc2C1=O	/	?	/	/	.	15.8µM
O=C(Nc1ccc(Cl)cc1)C1CCN(C(=O)c2cccs2)CC1	?	.	.	.	.	.
O=C(Cn1c(=O)oc2cc(S(=O)(=O)N3CCCC3)ccc21)NCc1ccc(Cl)cc1	/	.	/	.	.	.
Cc1ccc(NC(=O)Cn2c(=O)oc3cc(S(=O)(=O)N4CCCCC4)ccc32)c(Cl)c1	/	?	/	.	.	?
CC(=O)Nc1ccc(OC[C@](C)(O)C(=O)Nc2ccc([N+](=O)[O-])c(C(F)(F)F)c2)cc1	/	/	/	.	/	/
SMILES	RORg inh	S2 tox	VP16 counter	ATXN2 expr inh	HepG2 tox	TGFb SMAD3 inh
CC1=C(O)C(=O)[C@H]2O[C@@H]2C1=O	2.8µM	/	8.9µM	/	/	/
CN1CC[C@]23c4c5ccc(O)c4O[C@H]2[C@@H](O)CC[C@H]3[C@H]1C5	/	.	/	.	/	/
Cc1ccc2c(Cl)cc(Cl)c(OCC(=O)N(C(C)C)C(C)C)c2n1	6.3µM	?	.	.	.	.
CCOC(=O)[C@]12Cc3cc(OC)c(OC)cc3[C@H]1N(Cc1ccccc1)C(=O)c1ccccc12	/	.	/	.	.	.
O=C(O)COc1nc(Cl)c(Cl)cc1Cl	.	.	.	.	/	/
O=C(COc1ccc(S(=O)(=O)N2CCOCC2)cc1)N1CCN(Cc2ccc3c(c2)OCO3)CC1	.	.	?	.	.	.
C=C1C(=O)OC2CC3(C)OC3CCC(C)=CC(OC(C)=O)C12 (stereo not drawn)	/	/	/	?	.	17.8µM
CCCCCN1C(=O)c2cc(OC)ccc2[C@@]2(C(=O)OCC)Cc3cc(Cl)ccc3[C@@H]12	/	8.91µM	/	7.08µM	/	/
Cc1cccc(C)c1N	.	/	.	/	/	/
Cc1cccc(N2C(=O)NC(=O)/C(=C\c3cc(C)n(-c4sc5c(c4C#N)CCCC5)c3C)C2=O)c1C	.	.	.	.	13µM	7.1µM
CSCC[C@@H](NC(=O)[C@@H](Cc1ccccc1)NC(=O)CNC(=O)CNC(=O)[C@@H](N)Cc1ccc(O)cc1)C(=O)O	/	/	/	.	/	/
N#CC(C(=O)C12CC3CC(CC(C3)C1)C2)c1nc2ccccc2[nH]1 (stereo not drawn)	3.98µM	.	10µM	.	.	.
ClC1=C(Cl)C(Cl)(C2(Cl)C(Cl)=C(Cl)C(Cl)=C2Cl)C(Cl)=C1Cl	8.9µM	/	7.1µM	/	/	/
COc1ccccc1NC(=O)N(Cc1ccc2c(c1)OCO2)C1CCN(Cc2ccccc2)CC1	/	?	/	?	.	8.91µM
CCCCC/C=C\C/C=C\C/C=C\C/C=C\CCCC(=O)N[C@H](C)CO	.	/	.	/	/	/
OCCN1CCN(CCCN2c3ccccc3Sc3ccc(C(F)(F)F)cc32)CC1	.	?	?	28µM!	.	?
CCOC(=O)[C@]12Cc3cc(Cl)ccc3[C@H]1N(C1CCCCC1)C(=O)c1ccccc12	/	3.55µM	/	3.16µM	/	/
N#CC(C#N)=NNc1ccc(OC(F)(F)F)cc1	1µM	/	0.355µM	/	/	/
COc1ccc2[nH]c(C)c(CCNCc3cc(OC)c(OC)c(OC)c3)c2c1	?	?	18µM	.	.	.
O=c1cc(-c2ccc(O)c(O)c2)oc2cc(O)cc(O)c12	22.4µM!	?	11.2µM!	.	.	?
Cc1ccc(C2=[N+]([O-])C3(CCCCC3=O)N(O)C2(C)C)cc1 (stereo not drawn)	0.89µM	.	4µM	.	.	.
C[C@]12CC(=CO)C(=O)C[C@@H]1CC[C@@H]1[C@@H]2CC[C@@]2(C)[C@H]1CC[C@]2(C)O	?	/	10µM	/	/	/
CN1[C@@H]2CC[C@H]1CC(O[C@@H](c1ccccc1)c1ccc(Cl)cc1)C2 (stereo partly drawn)	12.6µM	/	14.1µM	/	/	/
COc1ccc2c(c1)[C@@]13CCCCC1[C@@H](C2)N(C)CC3 (stereo partly drawn)	.	/	.	/	/	/
C(=NC1CCCCC1)=NC1CCCCC1	?	/	2.2µM	/	/	/
SMILES	RORg inh	S2 tox	VP16 counter	ATXN2 expr inh	HepG2 tox	TGFb SMAD3 inh
O=c1c2ccccc2[nH]c(=S)n1-c1cccnc1	.	.	.	.	.	.
CCOC(=O)[C@]12Cc3cc(Cl)ccc3[C@H]1N(C(C)C)C(=O)c1ccccc12	/	6.3µM	/	5.6µM	/	/
ClP(Cl)(Cl)(Cl)Cl	.	/	.	/	/	/
CCN(N=O)C(N)=O	.	/	.	/	/	/
CCN1CCN(C(=O)Cc2ccc(Nc3ncc(F)c(Nc4ccc(C(=O)Nc5ccccc5Cl)cc4)n3)cc2)CC1	/	/	/	24.3µM	/	/
ClC1=C(Cl)C(Cl)(Cl)C(Cl)=C1Cl	18µM	/	?	/	/	/
Cc1cc(C)cc(N2C(=O)NC(=O)/C(=C\C=C\c3ccco3)C2=O)c1	3.16µM	?	10µM	?	.	?
N#CC(C#N)=NNc1ccc(S(=O)(=O)N2CCCC2)cc1	?	?	?	.	.	?

Screening data from PubChem.
